Assay outcomes deposited in PubChem by several laboratories.
A selection: hits, their analogues and other compounds. The true share with any hit is near 2%.
PolyA inh: polyadenylation inhibitors in yeast reporter cells, primary screen, luminescence, S. cerevisiae; activity score, % at 12 µM; 300,000 compounds, 0.02% hits; S. cerevisiae SKY197-pL101 polyadenylation reporter, beta-gal luminescence; efflux-impaired pdr1/pdr3 knockout yeast; score 100 = 6 SD above DMSO;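 active means lowest replicate activity score at least 50, where 100 means six control SD above control mean; inconclusive means lowest score under 50 but half or more replicates reach 50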;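 further: yeast exposed to compound for 9 h at 30 °C; higher score means more reporter readthrough which indicates perturbed polyadenylation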
Calb FLC: C. albicans growth inhibition with fluconazole, primary screen, CaCi-2 strain, Alamar Blue fluorescence | C. albicans CaCi-2 (fluconazole-resistant clinical isolate) + fluconazole, 48 h | growth inhibition, % (concentration not given with the values) | 300,000 compounds, 0.57% hits | AID 1979, 2009;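 active means growth inhibition above about 58% in most replicates, limit read from the data, passing the limit was not always enough; inconclusive means exactly half the replicates above a set limit; inactive means most replicates below a set limit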;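 further: all wells also contain fluconazole at 8 µg/ml as a sub-toxic cotreatment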
Platelet DG rel: inhibitors of platelet dense granule secretion, primary screen, cell-based, MLPCN, human platelets; inhibition, %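 (compounds screened at 7.5 µM in platelet-rich plasma)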; 300,000 compounds, 0.22% hits; human platelet-rich plasma, SFLLRN dense granule ATP release, luminescence;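 active means mean replicate score, as percent of positive control, at or above 50; inconclusive means mean below 50 but at least one replicate at or above 50; inactive means mean and every replicate below 50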
SKKanGAS inh: S. pyogenes SKKanGAS growth inhibitors in kanamycin, primary screen, streptokinase expression inhibitor project, SKKanGAS strain, BacTiter-Glo luminescence | 6 h | inhibition, % at 7.5 µM | 300,000 compounds, 1.3% hits | AID 1662, 2009;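 active means mean replicate score, as percent of positive control median, at least 50; inconclusive means mean below 50 but one replicate at or above 50; inactive means mean and every replicate below 50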;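 further: strain carries kanamycin resistance gene driven by streptokinase promoter and grows in 40 µg/ml kanamycin; loss of luminescence reflects streptokinase promoter inhibition or plain growth inhibition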
CR mimetic SO: reduction of superoxide in aged yeast, primary screen, HTS | S. cerevisiae aged cells, superoxide DHE fluorescence; active compounds read low | superoxide response (% of plate mean), % at 10 µM | 330,000 compounds, 0.18% hits;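 active means superoxide response under a set limit, about three screen SD below normal, cut at about 65% in these data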;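 further: yeast aged for seven days with compound at 30 °C before DHE staining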
Hits are given with their value; . = inactive; ? = inconclusive; / = no result shown.

SMILES	PolyA inh	Calb FLC	Platelet DG rel	SKKanGAS inh	CR mimetic SO
CC(C)[C@H](NC(=O)N1c2ccccc2NC(=O)[C@@H]1C(C)C)C(=O)N1CCC(C(=O)O)CC1	.	.	.	.	.
c1ccc(-c2ccc(-c3nc(-c4ccccn4)no3)cc2)cc1	.	.	94.8	.	.
CC(=O)Nc1ccc(N2CC(C)(C)C2=O)cc1	.	72	.	.	.
CC1(C)O[C@@H](CC(=O)O)[C@]23CO[C@H](C(=O)[C@]4(C)C2CC[C@@]2(C)[C@H](c5ccoc5)OC(=O)C5O[C@]524)[C@@H]13 (stereo partly specified)	/	/	/	/	.
O=C(N/N=C/c1ccc(-c2ccc(Cl)c(C(=O)O)c2)o1)c1cc2c(ccc3ccccc32)o1	.	.	.	61	.
CC/C(=C\C1CCCCC1)C(NP(=O)(c1ccccc1)c1ccccc1)c1ccccc1 (stereo unspecified)	.	.	.	100.9	/
COCc1c(C(C)C)nc(C(C)C)c(/C=C/[C@@H](O)C[C@@H](O)CC(=O)O)c1-c1ccc(F)cc1	.	112	.	.	.
CC(C)CC1Nc2ccc(C(=O)NCCCN3CCCCC3C)cc2NC1=O (stereo unspecified)	.	.	.	.	.
Cc1nn(CC(=O)N2CCCCCC2)c(=O)c2cc3occc3n12	.	.	.	.	.
FC(F)(F)c1cc(N2CCNCC2)c2ccccc2n1	.	.	.	.	.
COc1cc(/C=N\NC(=O)c2ccc(Cn3nc([N+](=O)[O-])c(Cl)c3C)o2)ccc1O	.	.	.	.	.
CCCc1cc(=O)oc2c(C)c(OC(C)C(=O)NCCN3CCOCC3)ccc12 (stereo unspecified)	.	.	.	.	.
O=[N+]([O-])c1cccc(-c2n[nH]c(=S)n2-c2ccccc2)c1	.	.	.	.	.
CCOC(=O)c1cnc(-n2nc(C)cc2C)nc1NC1CCCCC1	.	.	.	83	.
CCCn1c(=S)[nH]c2cc(C(=O)N3CCN(C4CCCCC4)CC3)ccc2c1=O	.	.	.	.	.
COc1ccc2[nH]c3c(C)c4ccncc4c(C)c3c2c1	.	105	.	97	.
O=C(COC(=O)c1nn(CCO)c(=O)c2ccccc12)Nc1ccc(Cl)c(Cl)c1	/	/	/	/	.
Cc1ccccc1OC(C)C(=O)N1CCN(c2ccccn2)CC1 (stereo unspecified)	.	.	.	.	.
CC(Oc1ccc(Br)cc1)C(=O)Nc1ccc(S(=O)(=O)N(C)C2CCN(C)CC2)cc1 (stereo unspecified)	.	.	.	.	.
COc1ccc(-n2c(=O)c3c4c(sc3n3c(=S)[nH]nc23)CCC4)cc1	?	.	.	65	.
COc1ccc(S(=O)(=O)Nc2ccccc2C(=O)N2CCOCC2)cc1Br	.	.	.	.	.
O=C(CCC(=O)Nc1ccc(Br)cc1)N/N=C/c1cc([N+](=O)[O-])ccc1O	.	.	.	55.6	.
CC(C)(C)c1ccc(OCCCC(=O)NC2=NCCS2)cc1	.	.	.	62	.
O=C(Nc1ncc(Cc2ccc(SC(F)F)cc2)s1)c1ccccc1	.	.	.	82	.
Cc1sc2ncnc(SCC(=O)N3CCCC(C(F)(F)F)C3)c2c1C (stereo unspecified)	.	.	.	55	.
SMILES	PolyA inh	Calb FLC	Platelet DG rel	SKKanGAS inh	CR mimetic SO
Cc1ccc(/C=C2/Sc3ccc(C(=O)N4CCN(c5ccccn5)CC4)cc3NC2=O)cc1	.	.	.	67	.
Cc1ccc(NC(=S)c2nc3ccccc3[nH]2)c(C)c1	.	.	.	81.8	.
CN(c1cccc2cccnc12)S(=O)(=O)c1ccccc1	.	.	.	.	.
COc1c(F)c(F)cc2c(=O)c(C(=O)O)cn(C3CC3)c12	.	.	.	.	.
COc1ccc(N(CC(=O)Nc2ccc(S(=O)(=O)N3CCOCC3)cc2)S(=O)(=O)c2ccc(F)cc2)cc1	.	.	.	.	.
Cc1ccc(/C=C/C(=O)c2ccccc(=O)c2O)c(C)c1	.	92	.	58	.
CN(C)Cc1c(C(=O)N/N=C/c2cccc(OCc3ccc(F)cc3)c2)nnn1-c1nonc1N	.	.	.	.	.
N=C1SCC(=O)N1c1ncc(Cc2ccccc2Cl)s1	.	.	.	.	/
COc1ccc(CCNC(=O)COc2nncc3ccccc23)cc1	.	.	.	.	.
O=C(Nc1ccc(Oc2ccc(Cl)cc2)c(Cl)c1)c1cc(I)cc(I)c1O	.	/	.	103.0	.
O=C(Oc1ccc(Cl)c2cccnc12)c1ccco1	.	.	.	87	.
COc1ccc(NC(=O)COC(=O)c2c3c(nc4ccccc24)CCCC3)cc1	.	.	.	.	.
O=C(OCn1ncc(Cl)c(Cl)c1=O)c1cccc(C(F)(F)F)c1	.	98	.	.	.
